Each structure is given as a SMILES string. A structure can be active in one record and inactive in another. Calls of active or inactive are those of the source. The calls were made as follows: active = hit-call score of the fitted dose curve at least 0.9, where 1 is the maximum; inactive = score below 0.9.

For orientation: AC50 means the concentration at which the activity in the assay is half-maximal.

A short description of one assay: CCTE_Mundy_HCI_Cortical_NOG_NeuriteCount: CCTE's Neurite Outgrowth Assay in rat cortical cells for Neurite Count, Mundy Lab (AID 2284212).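 Also: cells fixed about two days after chemical exposure began.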 In short, it runs like this:
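Neurite number per cell from high-content imaging of betaIII-tubulin immunostaining, with Hoechst nuclear counterstain.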
Take `O=S1OCC2C(CO1)C1(Cl)C(Cl)=C(Cl)C2(Cl)C1(Cl)Cl` (stereo not given): the AC50 is 22.1 µM (active).
In the case of `CC[C@H](C)[C@H]1O[C@]2(C=C[C@@H]1C)C[C@@H]1C[C@@H](C/C=C(\C)[C@@H](O[C@H]3C[C@H](OC)[C@@H](O[C@H]4C[C@H](OC)[C@@H](O)[C@H](C)O4)[C@H](C)O3)[C@@H](C)/C=C/C=C3\CO[C@@H]4[C@H](O)C(C)=C[C@@H](C(=O)O1)[C@]34O)O2` (tested in a mixture with another compound), the AC50 was 8.88 µM (active).
In the case of `O=S(=O)(O)C(F)(F)C(F)(F)C(F)(F)C(F)(F)C(F)(F)C(F)(F)C(F)(F)C(F)(F)F`, the compound was classed as inactive.
As for `COP(=S)(OC)Oc1ccc([N+](=O)[O-])cc1`, the AC50 is 23.4 µM (active).
Consider `CCC(C)(C)C(=O)OC1=C(c2ccc(Cl)cc2Cl)C(=O)OC12CCCCC2`, for which the result was inactive.
The same measure, in the same setting: under `O=C(O)C(F)(F)C(F)(F)C(F)(F)C(F)(F)C(F)(F)C(F)(F)C(F)(F)F` stands “inactive”.
Still for that read-out and setting: under `CC(C)N(C(=O)COc1nnc(C(F)(F)F)s1)c1ccc(F)cc1` stands “inactive”.
Take `CC1(c2ccc(Oc3ccccc3)cc2)OC(=O)N(Nc2ccccc2)C1=O` (stereo not given): the AC50 is 55.8 µM (active).
As to `O=C(O)COc1ccc(Cl)cc1Cl`, the outcome was inactive.
For `COP(=O)(OC)OC=C(Cl)Cl`, the AC50 is 77.3 µM (active) and the result was inactive.
On the same counts, the results for `CC1(C)C(C=C(Cl)Cl)C1C(=O)OC(C#N)c1ccc(F)c(Oc2ccccc2)c1` (stereo not given) are 77.2 µM (active) and “inactive”.
As to `CNC(=O)CSP(=S)(OC)OC`, the call was inactive.
On to `O=[N+]([O-])/N=C1\NCCN1Cc1ccc(Cl)nc1`, for which the compound was called inactive.

Another assay in a line: CCTE_Mundy_HCI_Cortical_NOG_NeuriteLength: CCTE's Neurite Outgrowth Assay in rat cortical cells for Neurite Length, Mundy Lab (AID 2284213).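 As to AC50: neurites imaged about 48 to 50 h after chemical exposure began.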 The gist of the method: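 Neurite length was read by high-content imaging of βIII-tubulin-labelled neurites in rat primary cortical cultures. Activity was fitted relative to DMSO.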
Turning to `O=S1OCC2C(CO1)C1(Cl)C(Cl)=C(Cl)C2(Cl)C1(Cl)Cl` (stereo not given), the AC50 was 23.8 µM (active).
Same read-out and setting: under `CC[C@H](C)[C@H]1O[C@]2(C=C[C@@H]1C)C[C@@H]1C[C@@H](C/C=C(\C)[C@@H](O[C@H]3C[C@H](OC)[C@@H](O[C@H]4C[C@H](OC)[C@@H](O)[C@H](C)O4)[C@H](C)O3)[C@@H](C)/C=C/C=C3\CO[C@@H]4[C@H](O)C(C)=C[C@@H](C(=O)O1)[C@]34O)O2` (tested in a mixture with another compound) stands 8.48 µM (active).
`O=S(=O)(O)C(F)(F)C(F)(F)C(F)(F)C(F)(F)C(F)(F)C(F)(F)C(F)(F)C(F)(F)F`: the call was inactive.
On to `COP(=S)(OC)Oc1ccc([N+](=O)[O-])cc1`, for which the AC50 was 23.7 µM (active).
In the case of `CCC(C)(C)C(=O)OC1=C(c2ccc(Cl)cc2Cl)C(=O)OC12CCCCC2`, the outcome was inactive.
Same read-out and setting: under `O=C(O)C(F)(F)C(F)(F)C(F)(F)C(F)(F)C(F)(F)C(F)(F)C(F)(F)F` stands “inactive”; under `CC(C)N(C(=O)COc1nnc(C(F)(F)F)s1)c1ccc(F)cc1`, “inactive”.
Take `CC1(c2ccc(Oc3ccccc3)cc2)OC(=O)N(Nc2ccccc2)C1=O` (stereo not given): the AC50 was 61.3 µM (active).
For `O=C(O)COc1ccc(Cl)cc1Cl`, the outcome was inactive.
In the case of `COP(=O)(OC)OC=C(Cl)Cl`, the AC50 is 57.5 µM (active) and the compound was classed as inactive.
On the same counts, the results for `CC1(C)C(C=C(Cl)Cl)C1C(=O)OC(C#N)c1ccc(F)c(Oc2ccccc2)c1` (stereo not given) are 79.7 µM (active) and “inactive”.
As for `CNC(=O)CSP(=S)(OC)OC`, the outcome was inactive.
Still for that read-out and setting: under `O=[N+]([O-])/N=C1\NCCN1Cc1ccc(Cl)nc1` stands “inactive”.

Source of the values: PubChem BioAssay (EPA / NIEHS).
